Data: PubChem BioAssay AID779 (Sanford-Burnham Center for Chemical Genomics, 2007)
Unmarked numbers belong to inactive results. How the calls were made is not given here.

Assay: PLAP enzyme activity inhibition – biochemical, colorimetric, counter-screen, dose response (AID 779)
Settings: colorimetric OD read-out

Structure (SMILES)	IC50
Cc1cc(C=C2C(=O)N(C)C(=S)N(C)C2=O)c(C)n1C1CCCCC1	> 50 µM
CC(=O)OC1(c2ccc(C)cc2)CN2CCC1c1ccccc12 (stereo not given)	> 50 µM
CCCCOP(=O)(OCCCC)/C(C#N)=C(/C)O	> 50 µM
COc1ccc(C(=O)CN2CCOCC2)cc1F	> 50 µM
CN1/C(=C\C=C\C2=[N+](C)c3ccc4ccccc4c3C2(C)C)C(C)(C)c2ccccc21	> 50 µM
